According to ChEMBL document CHEMBL1961873, “Compounds: GSK PKIS; Assays: Nanosyn kinase panel” (2012):

Legend:
[1] = molecular target: T1, Ephrin type-B receptor 2 (Homo sapiens) (UniProt P29323); settings: at 1 µM
T1 sequence (whole entry): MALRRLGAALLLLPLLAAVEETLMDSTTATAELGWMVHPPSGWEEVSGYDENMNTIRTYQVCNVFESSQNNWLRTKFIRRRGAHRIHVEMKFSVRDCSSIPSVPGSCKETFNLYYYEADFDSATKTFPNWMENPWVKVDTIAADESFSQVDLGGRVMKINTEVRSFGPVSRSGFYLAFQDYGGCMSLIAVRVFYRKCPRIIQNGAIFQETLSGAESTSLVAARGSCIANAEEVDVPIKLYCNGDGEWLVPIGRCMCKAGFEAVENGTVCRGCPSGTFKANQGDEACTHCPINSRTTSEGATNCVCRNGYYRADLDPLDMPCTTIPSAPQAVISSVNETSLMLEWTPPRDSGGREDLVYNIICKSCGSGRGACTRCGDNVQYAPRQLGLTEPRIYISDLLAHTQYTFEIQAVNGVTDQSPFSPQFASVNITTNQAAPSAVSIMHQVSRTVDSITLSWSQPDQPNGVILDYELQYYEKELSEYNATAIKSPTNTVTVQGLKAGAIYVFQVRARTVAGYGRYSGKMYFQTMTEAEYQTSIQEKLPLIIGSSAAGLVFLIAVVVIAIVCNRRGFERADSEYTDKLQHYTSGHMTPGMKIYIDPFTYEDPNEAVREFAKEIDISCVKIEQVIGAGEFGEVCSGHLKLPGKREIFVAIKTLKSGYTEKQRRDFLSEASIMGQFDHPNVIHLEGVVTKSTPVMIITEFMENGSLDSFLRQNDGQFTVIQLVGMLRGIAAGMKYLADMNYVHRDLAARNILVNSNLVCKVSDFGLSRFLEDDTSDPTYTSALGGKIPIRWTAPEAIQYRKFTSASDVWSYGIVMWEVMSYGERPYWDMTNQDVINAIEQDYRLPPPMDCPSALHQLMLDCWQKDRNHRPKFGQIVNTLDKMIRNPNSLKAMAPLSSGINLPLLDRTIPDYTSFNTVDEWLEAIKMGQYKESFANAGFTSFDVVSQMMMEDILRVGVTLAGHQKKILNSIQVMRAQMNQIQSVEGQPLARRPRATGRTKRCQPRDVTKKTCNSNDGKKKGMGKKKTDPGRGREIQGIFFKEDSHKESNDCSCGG

[2] = molecular target: T2, Ephrin type-B receptor 3 (Homo sapiens) (UniProt P54753); settings: at 0.1 µM
T2 sequence (whole entry): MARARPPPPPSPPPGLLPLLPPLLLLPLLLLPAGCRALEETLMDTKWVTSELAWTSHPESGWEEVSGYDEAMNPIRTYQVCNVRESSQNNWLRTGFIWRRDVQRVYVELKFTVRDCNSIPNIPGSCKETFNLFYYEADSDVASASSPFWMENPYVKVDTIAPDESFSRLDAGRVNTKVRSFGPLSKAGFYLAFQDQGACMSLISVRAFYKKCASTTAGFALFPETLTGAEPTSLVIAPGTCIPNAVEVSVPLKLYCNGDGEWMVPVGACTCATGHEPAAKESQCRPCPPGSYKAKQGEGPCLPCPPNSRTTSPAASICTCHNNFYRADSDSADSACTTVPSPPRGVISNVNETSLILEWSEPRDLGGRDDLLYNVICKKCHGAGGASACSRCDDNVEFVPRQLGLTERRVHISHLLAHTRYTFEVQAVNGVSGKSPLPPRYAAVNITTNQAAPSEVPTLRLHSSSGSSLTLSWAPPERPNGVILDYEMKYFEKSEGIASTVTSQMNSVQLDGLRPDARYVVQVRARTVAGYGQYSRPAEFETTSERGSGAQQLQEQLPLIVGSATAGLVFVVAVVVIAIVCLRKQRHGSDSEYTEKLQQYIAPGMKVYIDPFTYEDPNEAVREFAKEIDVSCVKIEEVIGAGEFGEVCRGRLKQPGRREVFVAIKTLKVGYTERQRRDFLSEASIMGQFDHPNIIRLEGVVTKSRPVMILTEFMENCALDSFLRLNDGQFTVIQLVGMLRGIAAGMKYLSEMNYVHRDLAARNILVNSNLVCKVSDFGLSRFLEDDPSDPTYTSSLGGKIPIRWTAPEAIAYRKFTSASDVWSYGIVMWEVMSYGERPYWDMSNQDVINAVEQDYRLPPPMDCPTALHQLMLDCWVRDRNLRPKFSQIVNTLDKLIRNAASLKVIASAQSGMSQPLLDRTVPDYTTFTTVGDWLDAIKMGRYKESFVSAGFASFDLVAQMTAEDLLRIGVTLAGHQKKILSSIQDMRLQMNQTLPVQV

[3] = molecular target: T2, Ephrin type-B receptor 3 (Homo sapiens); settings: at 1 µM
[4] = molecular target: T3, Ephrin type-B receptor 4 (Homo sapiens) (UniProt P54760); settings: at 0.1 µM
T3 sequence (whole entry): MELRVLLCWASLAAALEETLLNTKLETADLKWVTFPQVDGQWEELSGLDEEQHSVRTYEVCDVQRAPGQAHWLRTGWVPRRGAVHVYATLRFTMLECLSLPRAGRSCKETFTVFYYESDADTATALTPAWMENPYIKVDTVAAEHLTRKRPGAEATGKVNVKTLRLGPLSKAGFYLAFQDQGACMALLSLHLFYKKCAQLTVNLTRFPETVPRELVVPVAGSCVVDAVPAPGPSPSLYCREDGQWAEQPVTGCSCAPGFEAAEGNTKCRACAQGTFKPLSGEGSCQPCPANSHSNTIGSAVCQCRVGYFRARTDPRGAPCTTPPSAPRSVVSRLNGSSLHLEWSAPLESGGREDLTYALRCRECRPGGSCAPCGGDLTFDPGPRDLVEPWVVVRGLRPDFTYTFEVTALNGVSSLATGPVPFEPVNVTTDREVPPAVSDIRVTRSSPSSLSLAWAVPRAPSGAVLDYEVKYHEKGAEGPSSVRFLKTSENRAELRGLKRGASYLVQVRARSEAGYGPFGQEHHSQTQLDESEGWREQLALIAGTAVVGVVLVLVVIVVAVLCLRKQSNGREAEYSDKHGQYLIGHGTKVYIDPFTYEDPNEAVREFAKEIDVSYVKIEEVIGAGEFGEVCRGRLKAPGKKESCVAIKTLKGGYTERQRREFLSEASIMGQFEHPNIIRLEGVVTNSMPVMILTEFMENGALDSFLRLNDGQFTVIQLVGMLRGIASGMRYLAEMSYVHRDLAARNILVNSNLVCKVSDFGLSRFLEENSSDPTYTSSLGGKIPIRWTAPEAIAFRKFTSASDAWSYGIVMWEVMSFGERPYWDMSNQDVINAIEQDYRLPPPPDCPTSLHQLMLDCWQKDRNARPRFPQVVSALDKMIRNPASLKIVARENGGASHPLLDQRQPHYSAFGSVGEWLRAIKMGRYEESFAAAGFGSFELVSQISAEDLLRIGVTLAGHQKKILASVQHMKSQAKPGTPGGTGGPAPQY

[5] = molecular target: T3, Ephrin type-B receptor 4 (Homo sapiens); settings: at 1 µM
[6] = molecular target: Receptor tyrosine-protein kinase erbB-2 (Homo sapiens) (UniProt P04626); settings: at 0.1 µM
[7] = molecular target: Receptor tyrosine-protein kinase erbB-2 (Homo sapiens) (UniProt P04626); settings: at 1 µM
[8] = molecular target: Receptor tyrosine-protein kinase erbB-4 (Homo sapiens) (UniProt Q15303); settings: at 0.1 µM
[9] = molecular target: Receptor tyrosine-protein kinase erbB-4 (Homo sapiens) (UniProt Q15303); settings: at 1 µM
[10] = molecular target: Tyrosine-protein kinase Fer (Homo sapiens) (UniProt P16591); settings: at 0.1 µM
[11] = molecular target: Tyrosine-protein kinase Fer (Homo sapiens) (UniProt P16591); settings: at 1 µM
[12] = molecular target: Tyrosine-protein kinase Fes/Fps (Homo sapiens) (UniProt P07332); settings: at 0.1 µM
[13] = molecular target: Tyrosine-protein kinase Fes/Fps (Homo sapiens) (UniProt P07332); settings: at 1 µM
[14] = molecular target: Fibroblast growth factor receptor 1 (Homo sapiens) (UniProt P11362); settings: at 0.1 µM
[15] = molecular target: Fibroblast growth factor receptor 1 (Homo sapiens) (UniProt P11362); settings: at 1 µM
[16] = molecular target: Fibroblast growth factor receptor 2 (Homo sapiens) (UniProt P21802); settings: at 0.1 µM
[17] = molecular target: Fibroblast growth factor receptor 2 (Homo sapiens) (UniProt P21802); settings: at 1 µM
[18] = molecular target: Fibroblast growth factor receptor 3 (Homo sapiens) (UniProt P22607); settings: at 0.1 µM
[19] = molecular target: Fibroblast growth factor receptor 3 (Homo sapiens) (UniProt P22607); settings: at 1 µM
[20] = molecular target: Fibroblast growth factor receptor 4 (Homo sapiens) (UniProt P22455); settings: at 0.1 µM;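 note: values are mean percent inhibition of FGFR4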
Chain of Fibroblast growth factor receptor 4 (Homo sapiens) (P22455 22-802 limits assumed): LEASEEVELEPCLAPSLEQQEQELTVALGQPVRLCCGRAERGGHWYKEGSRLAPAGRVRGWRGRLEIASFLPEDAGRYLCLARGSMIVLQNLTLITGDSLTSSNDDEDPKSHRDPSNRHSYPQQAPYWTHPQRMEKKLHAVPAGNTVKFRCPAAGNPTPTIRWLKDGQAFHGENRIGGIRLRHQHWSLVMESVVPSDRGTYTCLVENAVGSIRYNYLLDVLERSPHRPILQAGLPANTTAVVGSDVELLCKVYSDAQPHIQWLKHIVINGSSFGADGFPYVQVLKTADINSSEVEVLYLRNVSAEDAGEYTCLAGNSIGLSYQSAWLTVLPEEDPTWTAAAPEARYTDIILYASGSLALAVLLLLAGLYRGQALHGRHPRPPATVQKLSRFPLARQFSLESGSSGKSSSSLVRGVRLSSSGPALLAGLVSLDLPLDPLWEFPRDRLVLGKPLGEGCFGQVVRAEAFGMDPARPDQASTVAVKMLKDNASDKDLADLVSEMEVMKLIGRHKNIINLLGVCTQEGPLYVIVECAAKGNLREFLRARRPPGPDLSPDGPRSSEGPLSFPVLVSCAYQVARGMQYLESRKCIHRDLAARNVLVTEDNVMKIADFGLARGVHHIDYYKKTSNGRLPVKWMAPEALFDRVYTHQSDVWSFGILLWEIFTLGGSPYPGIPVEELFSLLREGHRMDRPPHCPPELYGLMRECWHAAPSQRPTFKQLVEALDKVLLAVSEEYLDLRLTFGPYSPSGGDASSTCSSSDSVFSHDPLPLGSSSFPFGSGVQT

Chain of Fibroblast growth factor receptor 2 (Homo sapiens) (P21802 22-821 limits assumed): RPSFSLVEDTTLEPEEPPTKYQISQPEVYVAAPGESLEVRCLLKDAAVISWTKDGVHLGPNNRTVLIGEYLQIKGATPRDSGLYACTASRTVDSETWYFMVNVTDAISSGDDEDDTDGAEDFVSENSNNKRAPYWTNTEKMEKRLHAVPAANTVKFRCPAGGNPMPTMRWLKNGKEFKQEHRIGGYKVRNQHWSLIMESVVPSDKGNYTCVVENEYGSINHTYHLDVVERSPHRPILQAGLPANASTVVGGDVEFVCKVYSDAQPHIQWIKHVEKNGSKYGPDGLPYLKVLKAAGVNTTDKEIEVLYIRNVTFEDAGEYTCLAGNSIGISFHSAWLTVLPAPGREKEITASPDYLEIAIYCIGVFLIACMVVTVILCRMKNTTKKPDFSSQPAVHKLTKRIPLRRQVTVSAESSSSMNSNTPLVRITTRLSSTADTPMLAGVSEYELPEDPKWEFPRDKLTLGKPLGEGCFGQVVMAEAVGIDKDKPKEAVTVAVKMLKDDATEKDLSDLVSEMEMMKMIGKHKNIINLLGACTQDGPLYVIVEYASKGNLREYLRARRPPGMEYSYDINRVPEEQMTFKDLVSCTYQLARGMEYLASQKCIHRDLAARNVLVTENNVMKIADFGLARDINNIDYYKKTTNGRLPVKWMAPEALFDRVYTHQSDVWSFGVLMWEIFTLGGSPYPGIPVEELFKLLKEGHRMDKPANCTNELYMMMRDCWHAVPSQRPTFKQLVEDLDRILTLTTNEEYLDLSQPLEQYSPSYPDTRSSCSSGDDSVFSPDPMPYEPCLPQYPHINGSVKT
Chain of Receptor tyrosine-protein kinase erbB-2 (Homo sapiens) (P04626 whole entry): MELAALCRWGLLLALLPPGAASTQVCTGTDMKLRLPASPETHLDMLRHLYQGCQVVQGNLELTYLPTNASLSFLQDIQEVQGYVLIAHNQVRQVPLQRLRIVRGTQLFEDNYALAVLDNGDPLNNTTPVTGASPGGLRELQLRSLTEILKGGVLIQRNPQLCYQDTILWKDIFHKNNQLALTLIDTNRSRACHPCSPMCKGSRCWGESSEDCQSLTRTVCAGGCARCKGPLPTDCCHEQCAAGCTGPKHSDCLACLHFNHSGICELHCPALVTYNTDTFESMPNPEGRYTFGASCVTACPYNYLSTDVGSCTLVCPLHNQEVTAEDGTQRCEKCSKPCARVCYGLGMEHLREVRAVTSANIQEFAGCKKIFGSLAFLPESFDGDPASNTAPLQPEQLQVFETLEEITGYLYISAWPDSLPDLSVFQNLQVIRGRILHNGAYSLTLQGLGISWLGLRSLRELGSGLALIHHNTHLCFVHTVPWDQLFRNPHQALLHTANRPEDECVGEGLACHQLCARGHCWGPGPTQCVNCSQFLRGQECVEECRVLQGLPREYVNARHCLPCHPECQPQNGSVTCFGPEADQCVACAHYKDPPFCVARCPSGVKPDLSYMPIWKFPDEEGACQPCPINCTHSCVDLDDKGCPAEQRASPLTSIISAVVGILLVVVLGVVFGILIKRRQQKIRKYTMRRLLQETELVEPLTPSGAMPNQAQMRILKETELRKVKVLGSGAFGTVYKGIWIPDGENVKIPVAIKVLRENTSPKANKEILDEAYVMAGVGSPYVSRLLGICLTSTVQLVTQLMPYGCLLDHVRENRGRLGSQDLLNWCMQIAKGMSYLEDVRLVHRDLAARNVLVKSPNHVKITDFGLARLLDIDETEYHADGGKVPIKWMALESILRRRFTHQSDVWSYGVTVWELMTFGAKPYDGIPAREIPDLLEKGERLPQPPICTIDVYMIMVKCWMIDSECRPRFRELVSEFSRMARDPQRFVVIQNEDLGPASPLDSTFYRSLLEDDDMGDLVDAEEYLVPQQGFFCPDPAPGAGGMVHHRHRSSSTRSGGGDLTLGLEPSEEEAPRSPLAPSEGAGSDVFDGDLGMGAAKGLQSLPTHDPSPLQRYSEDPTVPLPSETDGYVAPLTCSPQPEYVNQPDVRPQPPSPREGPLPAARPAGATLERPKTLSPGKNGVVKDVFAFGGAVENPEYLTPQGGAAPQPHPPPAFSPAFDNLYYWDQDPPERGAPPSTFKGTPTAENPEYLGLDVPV
Chain of Fibroblast growth factor receptor 1 (Homo sapiens) (P11362 22-822 limits assumed): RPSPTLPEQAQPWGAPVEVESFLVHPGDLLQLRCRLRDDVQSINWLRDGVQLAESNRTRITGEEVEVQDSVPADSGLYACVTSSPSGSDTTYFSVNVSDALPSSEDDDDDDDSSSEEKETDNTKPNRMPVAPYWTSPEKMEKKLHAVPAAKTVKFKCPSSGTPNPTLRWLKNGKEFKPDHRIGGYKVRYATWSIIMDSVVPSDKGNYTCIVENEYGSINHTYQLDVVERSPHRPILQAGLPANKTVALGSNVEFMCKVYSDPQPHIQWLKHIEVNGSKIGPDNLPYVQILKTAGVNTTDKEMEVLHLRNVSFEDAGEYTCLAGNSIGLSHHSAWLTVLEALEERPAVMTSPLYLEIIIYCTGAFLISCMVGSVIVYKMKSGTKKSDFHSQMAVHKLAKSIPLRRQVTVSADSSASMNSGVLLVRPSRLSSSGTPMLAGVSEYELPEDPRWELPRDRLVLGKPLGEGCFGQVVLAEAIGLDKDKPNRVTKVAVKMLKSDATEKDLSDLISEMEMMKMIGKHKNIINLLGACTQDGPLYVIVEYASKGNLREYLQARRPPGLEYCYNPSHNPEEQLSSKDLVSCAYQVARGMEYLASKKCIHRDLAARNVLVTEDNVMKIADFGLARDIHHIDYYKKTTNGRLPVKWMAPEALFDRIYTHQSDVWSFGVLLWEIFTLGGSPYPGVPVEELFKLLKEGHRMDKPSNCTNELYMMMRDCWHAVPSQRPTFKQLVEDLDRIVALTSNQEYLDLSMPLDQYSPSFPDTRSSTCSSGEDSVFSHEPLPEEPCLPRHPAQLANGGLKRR
Chain of Tyrosine-protein kinase Fes/Fps (Homo sapiens) (P07332 whole entry): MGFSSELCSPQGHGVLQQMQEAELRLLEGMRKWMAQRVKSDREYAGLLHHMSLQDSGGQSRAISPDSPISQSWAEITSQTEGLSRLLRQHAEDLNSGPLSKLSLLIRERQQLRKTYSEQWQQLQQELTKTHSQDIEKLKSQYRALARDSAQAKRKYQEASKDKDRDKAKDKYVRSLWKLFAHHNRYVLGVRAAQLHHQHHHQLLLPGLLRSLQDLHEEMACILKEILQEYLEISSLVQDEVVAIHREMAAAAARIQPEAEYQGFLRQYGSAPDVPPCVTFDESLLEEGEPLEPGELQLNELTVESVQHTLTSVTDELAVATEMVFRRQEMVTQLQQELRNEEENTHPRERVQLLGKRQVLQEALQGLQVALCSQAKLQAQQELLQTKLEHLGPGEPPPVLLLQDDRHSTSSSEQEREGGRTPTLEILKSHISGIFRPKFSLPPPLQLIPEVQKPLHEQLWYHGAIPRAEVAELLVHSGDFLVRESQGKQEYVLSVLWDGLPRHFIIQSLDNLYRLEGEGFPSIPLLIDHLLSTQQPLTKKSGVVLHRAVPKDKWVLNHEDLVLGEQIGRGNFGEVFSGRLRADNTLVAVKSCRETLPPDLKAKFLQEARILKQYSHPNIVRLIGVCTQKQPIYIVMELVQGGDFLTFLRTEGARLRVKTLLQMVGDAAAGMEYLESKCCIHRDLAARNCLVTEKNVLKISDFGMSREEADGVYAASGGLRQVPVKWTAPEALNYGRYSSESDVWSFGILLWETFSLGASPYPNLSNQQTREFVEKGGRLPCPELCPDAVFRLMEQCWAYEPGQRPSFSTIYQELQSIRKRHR

SMILES	inhibition [1] [%]	inhibition [2] [%]	inhibition [3] [%]	inhibition [4] [%]	inhibition [5] [%]	inhibition [6] [%]	inhibition [7] [%]	inhibition [8] [%]	inhibition [9] [%]	inhibition [10] [%]	inhibition [11] [%]	inhibition [12] [%]	inhibition [13] [%]	inhibition [14] [%]	inhibition [15] [%]	inhibition [16] [%]	inhibition [17] [%]	inhibition [18] [%]	inhibition [19] [%]	inhibition [20] [%]
COc1cc(Nc2nccc(-c3cnn4ncccc34)n2)cc(OC)c1	40.2	3.58	-3.61	2.69	25.6	2.17	-0.98	5.96	8.81	11.1	58.6	10.7	53.2	-4.05	7.3	1.71	23	4	20.5	1.2
O=C1Nc2ccc(-c3cccnc3)cc2C1=Cc1cc(Br)c(O)c(Br)c1	11	4.6	2.28	2.97	3.11	-0.94	4.88	9.94	14.9	8.12	9.05	2.71	2.85	4.47	1.74	3.81	5.51	9.43	8.18	1.39
CCn1c(-c2nonc2N)nc2c(C#CC(C)(C)O)nc(OCCNC)cc21	8.26	-3.04	4	2.31	2.13	0.68	3.83	4.11	7.02	-0.15	1.17	4.11	4.46	6.92	5.9	5.4	6.92	7.79	3.95	4.43
COc1cccc(-n2ncc3c(N/N=C/c4ccc(S(C)(=O)=O)cc4)ncnc32)c1	11.5	-0.24	-2.08	-0.79	6.93	2.7	3.96	7.91	7.9	1.13	2.49	0.5	0.07	3.99	0.92	-2.62	4.85	1.85	4.08	-2.71
NC(=O)c1cccc(Nc2nccc(Nc3cccc(F)c3)n2)c1	18.1	2.13	2.83	-0.22	5.23	0.04	3.14	5.37	13.2	-2.66	14.6	1.24	7.67	9.63	10.2	2.81	13	4.22	9.81	2.38
COC(=O)c1cncc(/C=C/c2c(C)cc(O)cc2C)c1	56.4	6.09	11.8	6.99	38.7	1.31	2.82	7.72	10	2.19	2	1.96	3.05	4.08	0.61	4.05	7.59	6.59	4.87	-1.32
Cc1cc(O)cc(C)c1/C=C/c1cncc(C(=O)N(C)C)c1	22.5	5.26	5.69	3.23	7.53	1.35	-0.95	9.24	7.51	3.43	1.61	1.75	1.31	1.31	1.65	4.82	5.81	3.74	3.19	-0.32
Cc1ccc2c(-c3ccnc(Nc4cccc(C(F)(F)F)c4)n3)c(-c3ccccc3)nn2n1	51.7	3.61	9.16	7.62	46.4	5.37	37.7	40.4	79	-8.28	43.3	3.67	5.17	5.59	8.78	6.45	9.52	7.84	6.97	2.15
Nc1ccc(C#Cc2cncnc2Nc2ccc(OCc3cccc(F)c3)c(Cl)c2)cc1	6.65	3.43	3.54	0.47	2.45	5.63	10.1	12.9	54.4	2.93	1.48	2.44	2.24	2.53	4.37	3.89	4.27	3.12	4.49	2.37
NS(=O)(=O)c1ccc(N/N=C2\C(=O)Nc3ccc(Cl)cc32)cc1	6.46	3.51	2.43	1.05	2.86	2.29	4.3	4.78	–	2.95	7.24	2.52	2.84	1.63	1	2.43	14.7	5.81	13	-1.18
NC(=O)c1sc(-n2cnc3ccccc32)cc1OCc1ccccc1Br	10.9	4.52	6.83	1.58	3.37	0.61	3.64	3.34	9.23	-0.27	3.22	2.73	4.01	6.09	6.22	5.8	4.79	5.69	4.87	1.18
CN(C)CCCn1c(-c2nonc2N)nc2cnccc21	5.68	5.3	2.05	3.38	2.2	5.72	4.73	17.3	16.3	1.8	3.54	2.93	2.95	3.21	3.42	2.86	6.36	6.01	3.96	-1.87
CN(C)c1cc2c(Nc3ccc4c(cnn4Cc4ccccc4)c3)ncnc2cn1	0.46	4.69	1.55	0.91	2.11	53.4	86.6	91.1	94.6	1.79	7.22	2.58	3.25	2.28	4.22	2.03	2.51	4.39	4.14	0.85
